FLuc counter: inhibits or activates purified firefly luciferase, miR-21 counter-screen; P08659; purified FLuc, Km substrates, luminescence inhibition; Potency, µM (top dose mostly 57.5 µM), for the others: top-dose activity change, negative = inhibition, hits mostly inhibitors; 360,000 tested, 6.9% active;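 also: plate controls were vehicle for no effect and reference inhibitor for full effect; nearly all actives have a fitted effect of over 55% in size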
Target sequence (P08659 whole entry, looked up): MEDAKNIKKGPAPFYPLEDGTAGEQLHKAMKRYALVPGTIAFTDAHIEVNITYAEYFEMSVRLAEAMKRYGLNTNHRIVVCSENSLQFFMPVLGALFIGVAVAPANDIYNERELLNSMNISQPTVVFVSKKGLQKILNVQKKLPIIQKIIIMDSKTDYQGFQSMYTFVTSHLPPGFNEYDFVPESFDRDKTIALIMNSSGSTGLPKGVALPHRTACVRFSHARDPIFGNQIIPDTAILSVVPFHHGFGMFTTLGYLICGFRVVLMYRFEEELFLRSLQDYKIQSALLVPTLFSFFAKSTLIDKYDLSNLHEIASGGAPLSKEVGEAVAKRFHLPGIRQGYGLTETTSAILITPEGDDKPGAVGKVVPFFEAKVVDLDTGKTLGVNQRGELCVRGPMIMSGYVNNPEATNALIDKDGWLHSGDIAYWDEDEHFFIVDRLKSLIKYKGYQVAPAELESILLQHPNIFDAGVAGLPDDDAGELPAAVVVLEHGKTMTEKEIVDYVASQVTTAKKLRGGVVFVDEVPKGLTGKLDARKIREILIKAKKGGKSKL
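Purified P. pyralis luciferase, 10 nM final, with Km-level 10 uM D-luciferin and 10 uM ATP in 50 mM Tris acetate pH 7.5, 10 mM Mg acetate, 0.01% Tween-20, 0.05% BSA; 6-point qHTS titration about 60 µM downward; luminescence read.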
Rab9 prom act: activators of Rab9 promoter. Huh7 Rab9 promoter-luciferase reporter, luminescence, 24 h. Potency, µM (doses to about 9.22 µM), inactives show at the top dose activation, negative = inhibition, actives largely listed as activators. 320,000 tested, 2.8% active. AID 485297; also: % of control where 0% means no effect; nearly all actives have a fitted effect of over 60% in size
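Stable Rab9-luc Huh7, 1500 cells/well, 2 h settle; cmpd in DMSO, 24 h, 37 °C/5% CO2; luciferase reagent 10 min RT; luminescence.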
SMN2 splice enh: enhancers of SMN2 splice variant expression | HEK293 SMN2-luciferase splicing reporter, luminescence, 30-36 h | Potency, µM (doses to about 46.1 µM), without a hit: top-dose activity change, positive = activation, most hits filed as activators | 210,000 tested, 2.8% active; also: % of control where 0% means no effect; nearly all actives have a fitted effect of over 55% in size
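HEK293 cells carry an SMN2 […]–luciferase reporter in which exon 7 inclusion puts luciferase in frame. Cells were plated 10-12 h before compound addition, then incubated 30-36 h at 37C. ONE-Glo luminescence was read; sodium butyrate at 4.5 mM final served as control.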
NPC1 promoter act: NPC1 promoter activation. AID 485313. 320,000 tested, 2.4% active. Huh7 NPC1 promoter luciferase reporter, 24 h. Potency, µM (doses to about 9.22 µM), inactives show at the top dose activation, usual class: activators; also: % of control where 0% means no effect; nearly all actives have a fitted effect of over 60% in size
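Stable NPC1-promoter luciferase Huh7 line; cpd (DMSO) 24 h, 37 °C, 5% CO2; Amplite luciferase reagent 10 min RT; luminescence readout. qHTS format.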
ELG1 genotox: induces genotoxicity in HEK293T cells with luciferase-tagged ELG1; HEK293T ELG1-luciferase reporter, luminescence, 16 h; Potency, µM (top dose mostly 46 µM), inactives show at the top dose activity change, positive = activation, actives largely listed as activators; 330,000 tested, 1.3% active; also: % of control where 0% means no effect; nearly all actives have a fitted effect of over 60% in size
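Genotoxicity was scored as increased ELG1-luciferase reporter signal, measured by ONE-Glo luminescence (30 min, room temperature). Compound or vehicle exposure of the HEK293T reporter cells lasted 16 hr at 37°C.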
Active calls of the source: *. In the library only some 7.4% were active in any assay of this set; here they are far more common. Calls follow the shape of the dose curve; as a rule, active = well fitted curve in the direction sought with a large enough effect; inconclusive = small, poorly fitted or top-dose-only effect, or another doubt; inactive = no such curve, though single readings can be large; an effect the other way counts as inactive or inconclusive. Potency is read from the fitted curve at half-maximal effect.

Screening CNc1cccc2c1C(=O)c1ccccc1C2=O returned FLuc counter 9.5µM*, Rab9 prom act inconclusive, SMN2 splice enh inconclusive, NPC1 promoter act 28% and ELG1 genotox inconclusive.
`Cn1cc2ccc(N)cc2n1` gave FLuc counter -16%, Rab9 prom act -5%, NPC1 promoter act 1% and ELG1 genotox -2%.
`Cc1ccc(C(=O)CC2(O)C(=O)N(Cc3ccccc3Cl)c3ccccc32)o1` (stereo not given) gave FLuc counter 3%, Rab9 prom act -2%, SMN2 splice enh inconclusive, NPC1 promoter act -5% and ELG1 genotox 2%.
`COc1ccc(Cl)cc1NC(=O)CN(C)C(=O)CCCNC(=O)c1ccc(Cl)cc1` gave FLuc counter 13µM*, Rab9 prom act -4%, NPC1 promoter act -1% and ELG1 genotox 1%.
Screening Cc1ccc(C(=O)Oc2oc(-c3ccccc3)nc2C=Nc2ccc(N(C)C)cc2)cc1 returned FLuc counter 13µM*, Rab9 prom act inconclusive, SMN2 splice enh 8.9µM*, NPC1 promoter act inconclusive and ELG1 genotox inconclusive.
Screening Nc1c(-c2cccc(Cl)c2)cnn1-c1cccc(C(F)(F)F)c1 returned FLuc counter inconclusive, Rab9 prom act 9%, SMN2 splice enh -27%, NPC1 promoter act 2% and ELG1 genotox -3%.
Cc1cccc(Oc2ccc(NC(=O)c3ccccc3C(=O)O)cc2)c1C was read as FLuc counter 19µM*, Rab9 prom act -2%, SMN2 splice enh -14%, NPC1 promoter act 0% and ELG1 genotox -2%.
`NC(=O)C1CC(=O)N(c2ccc(OCc3ccc(F)cc3)cc2)C1` (stereo not given) gave FLuc counter inconclusive, Rab9 prom act inconclusive, NPC1 promoter act 2.5µM* and ELG1 genotox 18µM*.
For Clc1ccc(N=C2SCC3CCCCN23)cc1 (stereo not given) the results were FLuc counter 9.5µM*, Rab9 prom act 2.5µM*, NPC1 promoter act 4µM* and ELG1 genotox 26%.
Screening N/C(=N\OC(=O)c1ccc2c(c1)OCO2)c1ccc([N+](=O)[O-])cc1 returned FLuc counter inconclusive, Rab9 prom act inconclusive, SMN2 splice enh 26%, NPC1 promoter act inconclusive and ELG1 genotox inconclusive.
Screening COc1ccc(/C=C/C(=O)Nc2ccccc2C(=O)N2CCCC2)cc1 returned FLuc counter 9.5µM*, Rab9 prom act inconclusive, SMN2 splice enh 8%, NPC1 promoter act inconclusive and ELG1 genotox 15%.
For O=C(COc1ccccc1Cl)c1ccc[nH]1 the results were FLuc counter inconclusive, Rab9 prom act inconclusive, SMN2 splice enh inconclusive, NPC1 promoter act 19% and ELG1 genotox inconclusive.
For CCCOc1ccc(C(=O)Nc2ccc3c(c2)OCO3)cc1 the results were FLuc counter 2.1µM*, Rab9 prom act 2.8µM*, NPC1 promoter act 1µM* and ELG1 genotox 2.3µM*.
Screening CN(C)/C=N/C(=S)Nc1ccc(Cl)cc1Cl returned FLuc counter 19µM*, Rab9 prom act inconclusive, SMN2 splice enh inconclusive, NPC1 promoter act inconclusive and ELG1 genotox 21µM*.
Screening c1ccc(C2Nc3ccccc3-c3nc4ccccc4n32)nc1 (stereo not given) returned FLuc counter inconclusive, Rab9 prom act -1%, SMN2 splice enh -8%, NPC1 promoter act -6% and ELG1 genotox 2%.
For C(=C\c1ccccc1)/CSc1ccccn1 the results were FLuc counter 12µM*, Rab9 prom act 3.5µM*, SMN2 splice enh 24%, NPC1 promoter act inconclusive and ELG1 genotox 17%.
For O=C(Cc1cccs1)Nc1cccc(-c2nc3cc4ccccc4cc3[nH]2)c1 the results were FLuc counter 0.85µM*, Rab9 prom act 1.8µM*, SMN2 splice enh 6.3µM*, NPC1 promoter act 1.6µM* and ELG1 genotox inconclusive.
Screening Cc1cccc(NC(=O)CSc2nnc(C3CC3)n2CC2CCCO2)c1C (stereo not given) returned FLuc counter 8%, Rab9 prom act -2%, NPC1 promoter act -4% and ELG1 genotox -7%.
`O=C(N/N=C/c1cccc([N+](=O)[O-])c1)c1cc2c(ccc3ccccc32)o1` gave FLuc counter -4%, Rab9 prom act -5%, SMN2 splice enh -5%, NPC1 promoter act inconclusive and ELG1 genotox 14%.
S=C(N/N=C/c1ccc(Cl)cc1)N1CCOCC1 was read as FLuc counter inconclusive, Rab9 prom act 29%, SMN2 splice enh 29%, NPC1 promoter act 29% and ELG1 genotox inconclusive.
`CC(C)(C)C(=O)OC/C(N)=N/OC(=O)c1ccc(Cl)cc1` gave FLuc counter inconclusive, Rab9 prom act -1%, NPC1 promoter act -5% and ELG1 genotox 2%.
For O=C(CN1C(=O)NC2(CCCC2)C1=O)OCc1ccc(Cl)cc1Cl the results were FLuc counter -3%, Rab9 prom act 2%, NPC1 promoter act 2% and ELG1 genotox 1%.
Screening Cc1ccc(C2=NN(S(C)(=O)=O)C(c3ccc4c(c3)OCO4)C2)cc1 (stereo not given) returned FLuc counter 1.7µM*, Rab9 prom act 2.5µM*, SMN2 splice enh 18µM*, NPC1 promoter act 3.5µM* and ELG1 genotox 5.2µM*.
For Cc1ccc(OCCNC(=O)CCNS(=O)(=O)c2ccc3ccccc3c2)cc1 the results were FLuc counter 4%, Rab9 prom act -4%, NPC1 promoter act -4% and ELG1 genotox -3%.
Screening Cc1ccccc1CNC(=O)c1cnc2sc(N3CCOCC3)nn2c1=O returned FLuc counter 2%.
CN(C)c1ccc(NC(=S)c2ccccn2)cc1 was read as FLuc counter 0.085µM*, Rab9 prom act 0.32µM*, SMN2 splice enh 0.5µM*, NPC1 promoter act inconclusive and ELG1 genotox inconclusive.
COc1ccccc1Nc1ncccc1C(=O)O was read as FLuc counter -19%, Rab9 prom act 5%, SMN2 splice enh -8%, NPC1 promoter act -5% and ELG1 genotox 0%.
Screening O=S(=O)(NCc1nc2cccnc2n1Cc1ccc(F)cc1)c1ccc2c(c1)CCCC2 returned FLuc counter -10%.
N#C/C(=C\c1cc(Br)c(O)c(Br)c1)c1nc2ccccc2c(=O)[nH]1 was read as FLuc counter 15µM* and SMN2 splice enh -7%.
`COC(=O)c1sccc1NC(=O)c1ccncc1` gave FLuc counter -1%, Rab9 prom act 2%, SMN2 splice enh -7%, NPC1 promoter act 5% and ELG1 genotox 7%.
Cc1ccc(SCC(=O)OCC(=O)NC(C)c2ccc(F)cc2)cc1 (stereo not given) was read as FLuc counter -10%, Rab9 prom act 0%, NPC1 promoter act -3% and ELG1 genotox 4%.
For Cc1cccc(NC(=O)CCc2nnc3ccc(N4CCC(C)CC4)nn23)n1 the results were FLuc counter 0%, Rab9 prom act -19%, NPC1 promoter act -4% and ELG1 genotox -2%.
For O=C(/C=C/c1ccco1)Nc1ccccc1N1CCCC1 the results were FLuc counter -9%, Rab9 prom act 14%, SMN2 splice enh 15%, NPC1 promoter act 11% and ELG1 genotox -1%.
Screening O=c1oc2ccc(Cl)cc2cc1-c1cn2c(n1)sc1ccccc12 returned FLuc counter -11%.
`O=C(c1cccs1)N(C(=O)c1cccs1)c1ccc(Br)cn1` gave FLuc counter inconclusive, Rab9 prom act 1.6µM*, SMN2 splice enh inconclusive, NPC1 promoter act inconclusive and ELG1 genotox 2.1µM*.
Screening O=C(c1cc(-c2cccc(Cl)c2)on1)N1CCCCCC1 returned FLuc counter 11µM*, Rab9 prom act 2.8µM*, NPC1 promoter act 2.5µM* and ELG1 genotox 21µM*.

Compound activity: PubChem, National Center for Advancing Translational Sciences (NCATS)
